Screens (PubChem)
CYP2C9 activ – human CYP2C9 activators, primary screen, biochemical, luminescence | Cytochrome P450 2C9 (Homo sapiens), P11712 | recombinant CYP2C9, luciferin-H conversion; stronger effect = higher value; factor 1 = untreated enzyme, 0 = blocked | activation factor at 5 µM | actives 1.4% (n = 96,000) | AID 1024, 2008;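 active means activation factor of 2 or more for CYP2C9 at a 5 µM dose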;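 further: 0 = sulfaphenazole-blocked wells and 1 = vehicle-only wells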
CYP2C9 inhib – blockers of cytochrome P450 2C9 activity – biochemical, luminescence, ADME assay, primary screen; AID 777, 2007; inhibition, % at 5 µM; CYP2C9 Supersomes, luciferin-H conversion; P11712; actives 20% (n = 96,000);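 active means blocking of liver enzyme CYP2C9 beyond about 50% at 5 µM, limit read from the data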
CYP2C19 inhib – blockers of cytochrome P450 2C19 activity – biochemical, luminescence, ADME assay, primary screen; P33261; inhibition, % at 5 µM; actives 21% (n = 96,000); CYP2C19 Supersomes, luciferin-H EGE luminescence, 30 min;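 active means CYP2C19 inhibition above a set limit at 5 µM in the primary screen, cut at about 50% in these data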;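 further: plate controls were negative control wells for no effect and 2.5 mM tranylcypromine positive control for full effect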
Target sequence (P33261 whole entry, looked up): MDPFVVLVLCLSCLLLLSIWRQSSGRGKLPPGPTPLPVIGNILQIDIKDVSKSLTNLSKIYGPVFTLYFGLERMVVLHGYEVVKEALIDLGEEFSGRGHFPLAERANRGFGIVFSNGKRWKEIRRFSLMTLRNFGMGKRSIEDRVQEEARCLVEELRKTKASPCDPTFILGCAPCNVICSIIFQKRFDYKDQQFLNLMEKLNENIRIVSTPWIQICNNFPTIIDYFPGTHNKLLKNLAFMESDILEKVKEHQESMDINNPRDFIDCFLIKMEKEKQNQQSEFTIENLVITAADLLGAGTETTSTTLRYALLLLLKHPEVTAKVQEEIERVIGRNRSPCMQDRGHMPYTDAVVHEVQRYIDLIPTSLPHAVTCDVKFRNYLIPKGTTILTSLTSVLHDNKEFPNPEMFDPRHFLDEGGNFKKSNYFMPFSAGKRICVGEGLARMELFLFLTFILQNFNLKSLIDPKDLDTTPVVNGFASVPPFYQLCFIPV
CYP2C19 activ – human CYP2C19 activators, primary screen, biochemical, luminescence | recombinant CYP2C19, luciferin-H EGE luminescence; stronger effect = higher value; 0 = fully inhibited enzyme, 1 = untreated enzyme | activation factor at 5 µM | 96,000 tested, under 10 active | AID 1025, 2008;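 active means activation factor of at least 2 at 5 µM in the primary screen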;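 further: 0 = wells with 2.5 mM tranylcypromine and 1 = vehicle-only wells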
Measles CPE – compounds protecting cells from measles virus cytopathic effect, primary screen, measles RdRp inhibitor project, single point, MLSMR library, absorbance; Measles virus-infected cells, CPE protection; protection (pct of control), % at 4 µM; actives 1.5% (n = 140,000); AID 841, 2007; in the data active means protection mostly above about 24%, no sharp cut-off; inactive means mostly below about 26%
Numbers without * were called inactive; nt = no result given. Hits are enriched below; roughly 22% of the tested compounds scored in any of these assays.

SMILES	CYP2C9 activ	CYP2C9 inhib	CYP2C19 inhib	CYP2C19 activ	Measles CPE
O=C(/N=C1\NC(=O)C(F)(C(F)(F)F)S1)NC1CCCCC1 (configuration not stated)	0.1	85.1*	7.0	0.9	1.6
CCOC(=O)Cn1c(=O)oc2cc(S(=O)(=O)Nc3cccc(C)c3)ccc21	0.5	54.0*	50.5*	0.5	2.2
CN=C1SC(CC(=O)Nc2cccc(C(F)(F)F)c2)C(=O)N1C (configuration not stated)	3.9*	-286.3	32.6	0.7	11.8
COc1ccc(F)cc1S(=O)(=O)N1CCN(Cc2ccc3c(c2)OCO3)CC1	0.7	28.5	55.7*	0.4	4.1
CCn1ncc([N+](=O)[O-])c1C(=O)N1CCCC1	1.1	-12.6	-22.4	1.2	12.1
Cc1ccc2cc(CN(C)C(=O)C3CCCO3)c(=O)[nH]c2c1 (configuration not stated)	1	-4.4	0.6	1	15.8
CN(C)S(=O)(=O)c1ccc(NC(=O)c2ccc(Br)o2)cc1	0.6	42.7	54.2*	0.5	1.0
COCCSc1ccccc1C(=O)Nc1cc(C)ccn1	nt	nt	nt	nt	4.0
CCC(C)(C)NC(=O)/C=C/c1cccs1	nt	nt	nt	nt	7.5
CCOC(=O)C1C(=O)CC(O)(c2ccccc2)CC1c1ccccc1 (configuration not stated)	0.2	82.0*	73.1*	0.3	4.6
CCc1ccc(C2C(C#N)=C(N)C(C#N)(C#N)C3=CCC(C(C)(C)C)CC32)cc1 (configuration not stated)	nt	nt	nt	nt	2.6
COc1ccc(S(=O)(=O)Nc2cc3c4c(oc3c3ccccc23)CCCC4=O)cc1	0.2	82.5*	45.5	0.5	57.2
Cc1ccc(NC(=O)NCCN2C(=O)C3C4C=CC(C4)C3C2=O)cc1 (configuration not stated)	0.9	12.9	90.7*	0.1	11.8
Cc1noc(C)c1COC(=O)CCCc1nc2ccccc2s1	0.5	51.2*	40.8	0.6	2.9
COc1cc(/C=N/NS(=O)(=O)c2ccc3ccccc3c2)ccc1OCCN1CCOCC1	nt	nt	nt	nt	4.5
CCCNC(=O)c1cc2c(C(F)(F)F)nn(C)c2s1	1	-0.4	5.5	0.9	7.2
COc1nccnc1NS(=O)(=O)c1ccc(NC(=S)NC(=O)c2ccc(F)cc2)cc1	nt	nt	nt	nt	34.2*
CCCc1nccn1S(=O)(=O)c1cc(OC)ccc1OC	0.4	55.9*	90.1*	0.1	33.1
CCC[N+](CC#Cc1ccccc1)(CCC)CC(=O)OCC	nt	nt	nt	nt	8.3
CC(C)Sc1nc(NCc2ccco2)c2c3c(sc2n1)COC(C)(C)C3	0.3	68.8*	9.7	0.9	4.4
Cc1ccc(NC(=O)CS(=O)CC(=O)NCCCN(C)c2ccccc2)cc1 (configuration not stated)	0.2	84.4*	60.5*	0.4	3.5
CCOC(=O)C1CCCCN1Cc1ccc(F)cc1 (configuration not stated)	1.1	-9.3	66.2*	0.3	9.7
COc1ccc(-c2nc3c(=O)n(C)c(=O)[nH]c3n2CCc2ccccc2)cc1	0.3	72.1*	-4.5	1	17.9
c1ccc(Nc2cc(Nc3ccccc3)[nH]n2)cc1	0.5	45.2	74.5*	0.3	10.1
CCC(=O)Nc1cc(-c2nnc(OC)c3ccccc23)ccc1N1CCOCC1	0.6	35.6	13.7	0.9	23.1
O=C(NCCc1ccccc1)C(=O)c1c(-c2ccccc2)[nH]c2ccccc12	nt	nt	nt	nt	0.9
CCOc1ccc(CCNC(=O)C(O)c2ccccc2)cc1 (configuration not stated)	0.4	57.0*	47.1	0.5	17.9
O=C(NN1CCOCC1)c1cc(-c2cccc(Cl)c2)nc2ccccc12	0.9	6.8	12.9	0.9	42.6*
CC(Sc1nnc(N)s1)C(=O)Nc1ccc(N2CCOCC2)cc1 (configuration not stated)	1.1	-12.0	-5.1	1.1	30.8
